Bioassay records deposited in PubChem by National Center for Advancing Translational Sciences (NCATS).
This excerpt belongs to a sample that is enriched for hits.
Lassa entry inh = Lassa virus entry inhibition. Lassa virus pseudotype entry inhibition, cell reporter. actives 1.2% (n = 300,000). AID 540256. Potency, µM (titrated, usually from 37.9 µM), for the others: at the top dose activity change, negative = inhibition, actives largely listed as inhibitors; calls by dose curve; tested in HEK293 cells; further: potency means the concentration at half of the fitted maximal effect; on the % scale 0 is the no-effect control and ±100 the full control effect; nearly all actives have a fitted effect of over 50% in size
Marburg entry inh = inhibitors of Marburg virus binding or cell entry; Potency, µM (titrated, usually from 37.8 µM), for the others: top-dose activity change, negative = inhibition, most hits filed as inhibitors; Marburg virus pseudotyped entry inhibition, cell reporter; actives 1.8% (n = 300,000); calls by dose curve; tested in HEK293 cells; further: potency means the concentration at half of the fitted maximal effect; on the % scale 0 is the no-effect control and ±100 the full control effect
Shiga toxin inh = blocks Shiga toxin action in Vero cells. Vero cells, Shiga toxin protein synthesis inhibition reporter. inhibition, % at 38.7 µM. actives 9.2% (n = 290,000). AID 2315; in the data active means inhibition mostly above about 28%, no sharp cut-off; inactive means mostly below about 43%; further: 0% is about no effect
CHX counter = counter-screen hit for Shiga toxin inhibitors, cycloheximide; actives 12% (n = 300,000); cell reporter, cycloheximide protein synthesis inhibition counterscreen; max response, %; in the data active means max response mostly above about 13%, no sharp cut-off; inactive means mostly below about 14%; further: read at 38.3 µM for the half of the compounds with a filed dose; 0% is about no effect
AMA1 RON2 block = inhibitors of Plasmodium falciparum AMA1-RON2 interaction | Potency, µM (titrated, usually from 58.2 µM), inactives show at the highest dose activity change, negative = inhibition, usual class: inhibitors | actives 0.2% (n = 360,000) | AlphaScreen AMA1-biotinylated RON2 peptide binding | AID 720542; active means well fitted inhibition curve with a large enough effect; inconclusive means small, poorly fitted or top-dose-only effect; inactive means no such curve, though single readings can be large or run the other way;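 further: potency means the concentration at half of the fitted maximal effect; 0% = vehicle wells and -100% = peptide control; nearly all actives have a fitted effect of over 45% in size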
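AMA1 (3D7) with his tag at 25 nM final met compounds first, then biotinylated RON2 peptide at 25 nM; detection used donor plus acceptor beads, 10 µg/mL apiece, read by AlphaScreen after 30 min at room temperature.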
Numbers without * were called inactive; u = inconclusive; x = not tested or not shown; [ ] = remark or other dose.

SMILES	Lassa entry inh	Marburg entry inh	Shiga toxin inh	CHX counter	AMA1 RON2 block
COc1ccc(NC(=O)CN(C)C(=O)C(Sc2ccccc2)c2ccccc2)cc1 (stereo not given)	x	x	x	x	-1.0%
CC(C)Cn1c(N)c(C(=O)COC(=O)c2ccc(O)cc2)c(=O)n(C)c1=O	x	x	17.6	-5.5	-4.4%
COc1cccc(C(=O)Nc2ccc(N3CCN(Cc4ccccc4)CC3)cc2)c1	2.2%	u	42.9*	13.1	-2.2%
COc1ccc(C(=O)OCc2csc(C)n2)c(O)c1	13.8%	29.2%	60.9*	42.3*	12.5%
Cc1[nH]nc2c1C(c1ccco1)C(C#N)=C(N)O2 (stereo not given)	5.6%[46.1 µM]	-0.1%[46.1 µM]	15.3	7.3	16.9%
Cc1cc(C)c(C#N)c(SCC(=O)Nc2nonc2N)n1	x	22.6%[46.1 µM]	72.3*	29.1*	30.0%
N/C(=N\OC(=O)Nc1ccccc1)c1ncc(C(F)(F)F)cc1Cl	9.5%	u	52.9*	19.6*	-5.7%
CC(=O)Nc1ccc(NC(=O)C(C)OC(=O)CCc2c[nH]c3ccccc23)cc1 (stereo not given)	-32.8%	u	x	x	-0.9%
Oc1ccc(-c2cnns2)c(O)c1	11.2µM*	u	-3.9	-1.9	16.4%
CC1CCN(Cc2nc(-c3ccccc3)no2)CC1	4.1%	u	25.0	23.1*	-11.1%
COCCNC(=O)C1CCN(S(=O)(=O)c2ccc3c(c2)CCCN3C(C)=O)CC1	-0.6%[46.1 µM]	x	x	x	x
O=C(Nc1ccc(CN2CCCCC2)cc1)Nc1ccccc1Cl	x	x	52.7*	32.5*	-2.3%
CCOc1ccc(CC(=O)NNC(=O)NC2CCCCC2)cc1	5.0%[46.1 µM]	u	-1.8	-3.3	40.0%
COc1cc(/C=C/c2noc(-c3ccccc3O)n2)cc(OC)c1OC	9.7%	17.5%	25.8	18.1	-20.2%
O=C(Nc1ccc(C(=O)NCc2ccc(F)cc2)cc1)C1=CSCCO1	-18.3%[46.1 µM]	-24.1%[46.1 µM]	102.5*	38.2*	-6.0%
CC(CN1CCCCC1)OC(=O)c1ccc2c(c1)OCO2 (stereo not given)	6.6%	11.1%	24.4	25.2*	3.4%
O=C(Oc1ccccc1)c1cc2ccccc2oc1=O	u	18.4%[46.1 µM]	16.2	14.6	-8.7%
COc1ccccc1C(=O)Nc1cccc(SC)c1	0.0%	22.0%	66.4*	32.8*	1.3%
Cc1ccc(-n2c(=O)c3ccc(C(=O)NCc4ccco4)cc3n(CC(=O)Nc3ccccc3C(F)(F)F)c2=O)cc1	-1.8%[46.1 µM]	7.9%[46.1 µM]	x	x	x
COc1cc(SC)ccc1C(=O)OCC(=O)N1CCCC1	-15.3%	16.6%[46.1 µM]	50.2*	40.3*	-6.6%
O=C(COc1ccccc1Cl)NCc1ccncc1	19.5%	16.3%	76.6	32.0*	16.8%
CC1CC(Nc2ccccc2N)=CC(=O)O1 (stereo not given)	17.4%	18.4%	48.0*	27.8*	7.2%
O=c1c2ccccc2nnn1CSc1nnc(-c2cccs2)n1Cc1ccccc1	u	0.82µM*	-29.6	-3.5	-15.1%
Cc1cc(C)n(CC(C)NC(=O)CCc2nnc(CCc3ccccc3)o2)n1 (stereo not given)	-7.8%	11.2%[46.1 µM]	2.8	5.3	13.9%
CCOc1nc(NC(=O)NS(=O)(=O)Oc2ccc(Cl)cc2)nc(-c2ccccc2)n1	15.7%[46.1 µM]	20.0%[46.1 µM]	x	x	x
SMILES	Lassa entry inh	Marburg entry inh	Shiga toxin inh	CHX counter	AMA1 RON2 block
O=C(Cc1ccc(Br)cc1)N1CCN(C(=O)c2ccccc2)CC1	x	x	x	x	-1.2%
COc1ccc(NC2SC(=O)N(C)C2=O)cc1 (stereo not given)	x	x	49.4*	9.0	-0.9%
CSCC[C@@H](C(=O)Nc1ccc2c(c1)OCCO2)N1Cc2ccccc2C1=O	x	x	58.8	27.3*	0.0%
Cn1cc(C(=O)N/N=C/c2c(O)ccc3ccccc23)ccc1=O	x	x	8.4	-1.4	u
Cn1c(/N=C/c2c(O)ccc3ccccc23)nc2ccccc21	-5.0%	7.5%	81.4*	69.4*	-4.7%
CCc1ccc(NC(=O)c2sc(-n3nc(C)c(Cc4ccc(OC)cc4)c3C)nc2C)cc1	11.6%[46.1 µM]	u	x	x	x
CCOC(=O)CCSc1nc(C)c2cc(OC)ccc2n1	-1.0%	u	79.9*	51.2*	4.8%
Cc1cc2cc(OCc3ccccc3)ccc2n1C	x	x	31.0*	24.8*	-13.8%
Cn1cnnc1SCC(=O)Nc1ccc2ccccc2c1	0.1%	-2.9%	x	x	-3.9%
NC(=O)c1cccc2ccccc12	11.2%[46.1 µM]	4.3%[46.1 µM]	-5.3	-2.9	0.0%
Cc1cc(O)cc2c1C(=O)/C(=C/c1ccco1)O2	17.0%[46.1 µM]	u	65.7*	50.7*	-16.1%
CCOC(=O)C[C@@H](C#N)c1cn(C)c2ccccc12	x	-17.8%	x	x	x
CC(C)c1ccc(C(=O)NCCCN2CCOCC2)cc1	x	x	59.6	37.1*	-14.0%
Cc1cc(C)c(C)c(S(=O)(=O)N2CCNC(=O)C2)c1C	x	x	x	x	0.0%
O=C(Oc1ccc2ccc(OC(=O)N3CCOCC3)cc2c1)N1CCOCC1	19.7%	-16.2%	23.0	11.5*	-7.1%
O=C(Nc1ccc2c(c1)OCO2)Oc1ccccc1	-11.7%	2.8%	75.6*	38.5*	36.3%
Cc1ccc(-c2noc(CCC(=O)NCC3CCCO3)n2)cc1 (stereo not given)	9.6%	0.9%	1.9	-2.7	8.4%
Cc1cc(C(=O)N2CCN(c3ccccc3)CC2)no1	-4.6%	8.8%	2.0	-3.6	13.5%
Cc1nn(C)cc1/C=C/C(=O)c1ccccc1	29.1%	u	65.3*	27.9*	-21.9%
O=[N+]([O-])c1cccnc1NCCNc1ncc(C(F)(F)F)cc1Cl	7.8%	-24.0%	77.3*	39.2*	-18.5%
CCOC(=O)C1(Cc2cccc(Cl)c2)CCCN(C(=O)c2ccco2)C1 (stereo not given)	x	x	63.9*	15.6	-4.5%
COc1cccc(NC(=O)[C@H](NC(=O)[C@@H]2Cc3ccccc3CN2)c2ccccc2)c1	x	x	38.2	30.2*	72.5%
Cc1ccc(NC(=O)CCC(=O)OCc2ccc(Br)cc2)cc1	-6.2%	-0.4%	-2.9	-3.5	11.2%
Cc1ccc(C(=O)CSc2ccc(-c3ccncc3)nn2)cc1	12.1%	7.0%[46.1 µM]	25.0	6.5	4.0%
CN1CCC(C(=O)Nc2n[nH]c3nc(-c4ccc(O)cc4)c(Br)cc23)CC1	19.9µM*	x	x	x	x
COc1cc(/C=N/Nc2nc(-c3ccc(S(=O)(=O)N(C)C)cc3)cs2)ccc1O	x	x	50.2*	13.4*	22.2%
COc1ccccc1N1C(=O)CC(N2CCc3ccccc32)C1=O (stereo not given)	0.0%	12.3%	26.9	10.0	-9.0%
CC#C[C@]1(O)CC[C@H]2C3CCC4=CC(=O)CCC4=C3[C@@H](c3ccc(N(C)C)cc3)C[C@@]21C (stereo not given in full)	x	10µM*	x	x	x
CC(=O)OCC(=O)c1ccc2ccn(C(C)=O)c2c1	10.1%	2.4%	31.8	25.1*	-2.9%
